MITF inh – inhibitors of human MITF; O75030; AlphaScreen MITF homodimerization, bead proximity signal; inhibition, % at 2.6 µM; 0.91% of 650,000 active; AID 1259374; in the data active means inhibition above about 50%;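 further: 0% = vehicle wells with protein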
TEAD-YAP block – TEAD-YAP interaction inhibition. HEK-TIYL cells, TEAD-Gal4/YAP UAS-luciferase luminescence. AID 1259422. 1.4% of 640,000 active. inhibition, % at 9.12 µM; in the data active means inhibition above about 32%;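 further: 0% = median of test compound wells and 100% = reference inhibitor wells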
FBW7 act – activators of human E3 ligase FBW7. Q969H0. AlphaScreen FBW7–phospho-cyclin E peptide binding, activator screen. normalized activity (activation), % at 26.1 µM. 0.13% of 650,000 active; in the data active means normalized activity above about 1.9%;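 further: purified mutant Fbw7 with reduced substrate affinity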
GPR151 ag – activates the human receptor GPR151. AID 1508602. 1% of 650,000 active. PathHunter beta-arrestin GPR151 cells, luminescence. activation, % at 11.2 µM. Q8TDV0; in the data active means activation above about 4.9%;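 further: 0% = median of compound wells and 100% = cells with positive control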
GPR151 confirm – confirmation of human GPR151 activators. shares compounds with GPR151 ag. GPR151 PathHunter beta-arrestin cells, luminescence, 90 min; % of EA-reagent control over plate median. activation, % at 11.2 µM. 6,700 tested, under 10 active;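 active means mean percent activation across replicates above the confirmation screen cutoff of 4.91%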
GPR119 ag – counter-screen for GPR151 activators: effect on human GPR119; GPR119 PathHunter beta-arrestin cells, luminescence, 90 min; 0 = compound-well median, 100 = enzyme-acceptor control; shares compounds with GPR151 ag; AID 1508611; activation, % at 11.2 µM; 0.3% of 6,700 active;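 active means mean percent activation in the counterscreen above 29.09%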;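 further: counterscreen on off-target GPR119 to flag nonselective hits from the GPR151 activator screen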
Active calls of the source: *. In the library only some 3.4% were active in any assay of this set; here they are far more common.

How did CC(=O)c1ccc(S(=O)(=O)NCCc2cn3ccc(C)cc3n2)cc1 do in these assays?
MITF inh: 4.7; TEAD-YAP block: -4.4; FBW7 act: -0.1; GPR151 ag: 5.0*; GPR151 confirm: 1.2; GPR119 ag: 10.4

Results for CCOC(CNC(=O)c1ccc2cc[nH]c2c1)(OCC)c1ccncc1 ?
MITF inh: 5.2; TEAD-YAP block: -6.2; FBW7 act: -0.2; GPR151 ag: 7.3*; GPR151 confirm: -0.7; GPR119 ag: -2.4

What do the screens show for `CCCS(=O)(=O)N1CCN=C1SCc1cccc([N+](=O)[O-])c1`?
MITF inh: 7.7; TEAD-YAP block: -14.0; FBW7 act: 0.0; GPR151 ag: 5.3*; GPR151 confirm: -0.4; GPR119 ag: -2.1

How did Cc1ccc(/C=C2\C(=O)NC(=O)N(c3ccc(F)cc3)C2=O)o1 do in these assays?
MITF inh: 0.3; TEAD-YAP block: 1.9; FBW7 act: -0.1; GPR151 ag: 1.2

Results for CCn1c(O)c(C2=c3cc([N+](=O)[O-])ccc3=NC2=O)sc1=S ?
MITF inh: 4.0; TEAD-YAP block: 7.9; FBW7 act: 0.0; GPR151 ag: -0.6

Results for COc1ccccc1CNc1ccc(C(=O)Nc2ccc(C)c(F)c2)cc1[N+](=O)[O-] ?
MITF inh: -1.8; TEAD-YAP block: 1.2; FBW7 act: 0.1; GPR151 ag: 0.1

How did COc1ccc(NC(=O)C(=O)N/N=C/c2ccc(C(=O)O)cc2)c(OC)c1 do in these assays?
MITF inh: 8.9; TEAD-YAP block: 2.3; FBW7 act: 0.0; GPR151 ag: -0.5

Results for FC(F)(F)c1ccc(Cn2cnc3c(NCc4nc5ccccc5[nH]4)nc(Nc4ccc5ncccc5c4)nc32)cc1 ?
MITF inh: 5.0; TEAD-YAP block: -5.8; FBW7 act: 0.9; GPR151 ag: -0.3

How did CN1CCN(CCCOc2ncc(Nc3ncc(-c4ccc(C(F)(F)F)c(F)c4)nc3C(N)=O)cn2)CC1 do in these assays?
GPR151 ag: 6.9*; GPR151 confirm: 0.6; GPR119 ag: 6.6

What do the screens show for `Cn1c(Nc2nc(NCCc3ccc(O)cc3)c3ncn(CCN4CCCC4=O)c3n2)nc2ccccc21`?
MITF inh: -5.5; TEAD-YAP block: 17.7; FBW7 act: -0.1; GPR151 ag: 4.2

How did COc1cccc(CC2(CO)CCCN(Cc3cccc(OC)c3OC)C2)c1 (centres undefined) do in these assays?
MITF inh: 11.8; TEAD-YAP block: 5.7; FBW7 act: 0.1; GPR151 ag: 6.2*; GPR151 confirm: -0.1; GPR119 ag: -5.1

Results for Cc1nc(N2CCOCC2)c2c(C)c(C(=O)Nc3cccc(C(F)(F)F)c3)sc2n1 ?
MITF inh: -4.8; TEAD-YAP block: 6.4; FBW7 act: 0.0; GPR151 ag: 5.8*; GPR151 confirm: -0.6; GPR119 ag: -13.5

What do the screens show for `CCOC(=O)C1=CN(C(C)C)C=C(C(=O)OCC)C1c1ccc(OCc2ccccc2)c(OC)c1`?
MITF inh: -4.5; TEAD-YAP block: -0.4; FBW7 act: 0.0; GPR151 ag: -1.1

How did CC(=O)Nc1cccc(NC(=O)CSc2nnnn2-c2ccc3c(c2)OCO3)c1 do in these assays?
MITF inh: 6.4; TEAD-YAP block: -1.4; FBW7 act: 0.6; GPR151 ag: 5.6*; GPR151 confirm: 0.2; GPR119 ag: 10.9

What do the screens show for `NC(=O)C1CCN(Cc2ccc(Cl)cc2)CC1`?
MITF inh: 9.4; TEAD-YAP block: -7.1; FBW7 act: -0.5; GPR151 ag: 0.7

Results for CSc1cccc(NC(=O)N2CCN(c3ccc(C)nn3)CC2)c1 ?
MITF inh: 1.5; TEAD-YAP block: 4.4; FBW7 act: 0.2; GPR151 ag: 5.6*; GPR151 confirm: 0.9; GPR119 ag: -3.2

Results for CC(C)(C)NC(=O)CN(C(=O)CCC(=O)Nc1ccccn1)c1ccccc1F ?
MITF inh: 5.9; TEAD-YAP block: -1.9; FBW7 act: 0.1; GPR151 ag: 0.4

How did CCn1c(SCc2cccc(Br)c2)nnc1-c1cnccn1 do in these assays?
MITF inh: 4.2; TEAD-YAP block: -5.2; FBW7 act: -0.1; GPR151 ag: 7.4*; GPR151 confirm: 0.4; GPR119 ag: -1.2

How did Cc1ccc(/C(O)=C2/C(=O)C(=O)N(CCC(=O)O)C2c2ccccc2Cl)cc1 (centres undefined) do in these assays?
MITF inh: 5.6; TEAD-YAP block: -5.1; FBW7 act: 0.1; GPR151 ag: 0.2
